1 sequence from paper PMC7862700, “An all-to-all approach to the identification of sequence-specific readers for epigenetic DNA modifications on cytosine” can be followed below.

Common to all, as to assay: DAPPL (digital affinity profiling via proximity ligation, sequencing); 10 mM Tris-HCl pH 7.5, 50 mM NaCl, 1 mM DTT, 4% glycerol, room temperature, 30 min; GST-TFs on glutathione beads, 16-mer random dsDNA library, 0.1% formaldehyde crosslink after washing; high values mean tight binding
What all share (conditions): protein: recombinant; tags: N-terminal GST; dsDNA, one strand shown

In one test the target is T1, ELK1 (Homo sapiens, UniProt P19419 1-428).
T1 sequence: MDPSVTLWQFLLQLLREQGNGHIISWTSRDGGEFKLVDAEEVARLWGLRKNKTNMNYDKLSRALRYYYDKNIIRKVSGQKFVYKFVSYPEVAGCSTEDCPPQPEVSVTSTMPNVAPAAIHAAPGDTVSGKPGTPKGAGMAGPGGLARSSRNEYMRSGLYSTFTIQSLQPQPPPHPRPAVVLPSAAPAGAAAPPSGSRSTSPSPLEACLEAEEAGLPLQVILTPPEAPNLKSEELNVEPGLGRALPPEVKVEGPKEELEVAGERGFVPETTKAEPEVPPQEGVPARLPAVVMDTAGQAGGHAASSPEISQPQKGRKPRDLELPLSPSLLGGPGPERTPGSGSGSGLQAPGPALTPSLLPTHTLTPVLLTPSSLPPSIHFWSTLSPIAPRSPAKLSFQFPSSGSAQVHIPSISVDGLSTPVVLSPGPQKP
In short, it runs like this: (§1)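 Each value of binding signal is a hexamer's read frequency for a factor divided by the same hexamer's frequency in the tag-only sample. Barcoded, bead-captured GST fusions of human transcription factors made in yeast were pooled with that sample and incubated with 200 nmole of a random double-stranded 16-mer DNA library in Tris/NaCl/DTT/glycerol buffer at room temperature for 30 min. Washing, 0.1% formaldehyde crosslinking, proximity ligation, PCR and Illumina NextSeq500 sequencing followed.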

The next test has as its target T2, GABPA (Homo sapiens, UniProt Q06546 1-454).
T2 sequence: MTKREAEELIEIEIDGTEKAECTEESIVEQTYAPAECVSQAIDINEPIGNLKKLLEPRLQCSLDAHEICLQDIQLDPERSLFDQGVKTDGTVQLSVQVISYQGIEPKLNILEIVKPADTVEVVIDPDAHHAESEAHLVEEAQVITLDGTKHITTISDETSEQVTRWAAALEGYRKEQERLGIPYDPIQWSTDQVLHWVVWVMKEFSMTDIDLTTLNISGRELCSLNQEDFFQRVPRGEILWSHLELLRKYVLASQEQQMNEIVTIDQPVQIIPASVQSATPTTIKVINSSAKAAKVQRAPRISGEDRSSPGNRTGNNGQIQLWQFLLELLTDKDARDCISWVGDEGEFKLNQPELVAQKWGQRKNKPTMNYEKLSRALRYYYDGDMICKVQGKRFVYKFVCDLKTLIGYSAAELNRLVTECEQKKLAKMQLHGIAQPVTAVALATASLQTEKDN
The method, boiled down:
as §1

Another test concerns the target T3, ERG (Homo sapiens, UniProt P11308 1-479).
T3 sequence: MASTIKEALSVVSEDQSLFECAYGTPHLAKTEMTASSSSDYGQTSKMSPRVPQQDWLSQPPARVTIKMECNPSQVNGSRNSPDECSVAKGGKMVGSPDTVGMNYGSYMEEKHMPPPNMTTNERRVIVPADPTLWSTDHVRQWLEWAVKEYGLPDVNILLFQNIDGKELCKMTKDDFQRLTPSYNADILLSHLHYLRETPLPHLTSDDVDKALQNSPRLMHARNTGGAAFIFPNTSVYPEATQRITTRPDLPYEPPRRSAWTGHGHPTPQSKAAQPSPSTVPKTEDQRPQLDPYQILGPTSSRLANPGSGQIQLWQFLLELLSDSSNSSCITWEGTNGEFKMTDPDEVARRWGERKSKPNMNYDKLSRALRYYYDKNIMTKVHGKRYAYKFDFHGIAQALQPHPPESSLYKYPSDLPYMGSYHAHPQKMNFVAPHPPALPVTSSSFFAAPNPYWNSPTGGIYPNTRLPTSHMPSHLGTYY
In short, it runs like this: as §1

A further test addresses ELF1 (Homo sapiens, UniProt P32519 1-619). The method, boiled down:
as §1

In the next test the target is T4, EHF (Homo sapiens, UniProt Q9NZC4 1-300).
T4 sequence: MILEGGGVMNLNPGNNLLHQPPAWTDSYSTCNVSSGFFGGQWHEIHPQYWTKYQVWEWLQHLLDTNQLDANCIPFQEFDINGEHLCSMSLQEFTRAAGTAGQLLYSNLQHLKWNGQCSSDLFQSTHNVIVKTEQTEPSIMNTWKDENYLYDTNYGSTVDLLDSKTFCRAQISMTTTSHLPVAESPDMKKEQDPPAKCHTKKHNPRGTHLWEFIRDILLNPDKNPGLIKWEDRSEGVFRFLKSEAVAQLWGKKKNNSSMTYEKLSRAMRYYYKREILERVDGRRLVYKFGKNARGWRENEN
The method, boiled down:
as §1

The next test addresses SPI1 (Homo sapiens, UniProt P17947 1-270). The method, boiled down: as §1
In another test the target is ETV5 (Homo sapiens, UniProt P41161 1-510). In short, it runs like this: as §1
Sequence of ETV5 (P41161 whole entry): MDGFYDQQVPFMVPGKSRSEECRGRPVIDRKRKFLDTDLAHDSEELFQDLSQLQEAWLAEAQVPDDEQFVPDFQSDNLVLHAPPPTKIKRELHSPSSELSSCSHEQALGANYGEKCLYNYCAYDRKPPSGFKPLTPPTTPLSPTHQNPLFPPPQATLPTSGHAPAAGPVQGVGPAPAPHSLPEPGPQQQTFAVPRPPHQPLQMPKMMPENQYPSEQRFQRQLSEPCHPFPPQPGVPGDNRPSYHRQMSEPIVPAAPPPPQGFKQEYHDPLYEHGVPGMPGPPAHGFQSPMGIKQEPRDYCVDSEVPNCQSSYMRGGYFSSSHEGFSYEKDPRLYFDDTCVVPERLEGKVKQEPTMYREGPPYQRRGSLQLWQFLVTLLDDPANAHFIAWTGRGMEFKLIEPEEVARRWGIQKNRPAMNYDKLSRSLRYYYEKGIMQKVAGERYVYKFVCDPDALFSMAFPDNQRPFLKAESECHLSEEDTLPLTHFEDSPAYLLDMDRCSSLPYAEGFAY
The target in another test is T5, SPIC (Homo sapiens, UniProt Q8N5J4 1-248).
T5 sequence: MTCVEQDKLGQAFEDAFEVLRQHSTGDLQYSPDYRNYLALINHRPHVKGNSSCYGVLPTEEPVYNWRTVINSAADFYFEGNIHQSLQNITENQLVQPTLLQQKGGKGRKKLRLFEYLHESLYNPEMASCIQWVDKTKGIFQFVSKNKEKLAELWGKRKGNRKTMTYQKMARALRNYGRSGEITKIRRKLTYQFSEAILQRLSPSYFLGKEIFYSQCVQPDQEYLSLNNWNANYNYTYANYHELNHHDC
In short, it runs like this:
as §1

The target in the next test is ELF4 (Homo sapiens, UniProt Q99607 1-663). In short, it runs like this: as §1
Sequence of ELF4 (Q99607 whole entry): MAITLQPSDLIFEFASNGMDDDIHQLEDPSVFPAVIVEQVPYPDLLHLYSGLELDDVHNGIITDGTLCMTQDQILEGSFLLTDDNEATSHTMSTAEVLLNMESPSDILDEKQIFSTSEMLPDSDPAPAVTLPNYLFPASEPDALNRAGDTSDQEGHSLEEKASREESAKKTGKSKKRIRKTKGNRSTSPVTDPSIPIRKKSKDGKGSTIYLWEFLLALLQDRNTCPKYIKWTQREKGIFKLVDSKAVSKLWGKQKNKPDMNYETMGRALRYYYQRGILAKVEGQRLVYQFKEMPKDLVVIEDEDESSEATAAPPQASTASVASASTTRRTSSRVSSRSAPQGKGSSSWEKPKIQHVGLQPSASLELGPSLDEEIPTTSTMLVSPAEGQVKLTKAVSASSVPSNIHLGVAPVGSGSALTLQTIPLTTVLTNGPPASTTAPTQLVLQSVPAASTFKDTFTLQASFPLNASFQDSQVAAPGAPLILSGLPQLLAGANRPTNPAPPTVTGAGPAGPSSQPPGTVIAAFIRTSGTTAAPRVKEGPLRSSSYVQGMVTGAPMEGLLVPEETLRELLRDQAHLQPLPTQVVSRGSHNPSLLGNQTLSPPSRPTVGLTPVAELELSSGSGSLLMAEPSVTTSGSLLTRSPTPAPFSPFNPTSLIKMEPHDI
In the next test the target is T6, ELK4 (Homo sapiens, UniProt P28324-2 1-405).
T6 sequence: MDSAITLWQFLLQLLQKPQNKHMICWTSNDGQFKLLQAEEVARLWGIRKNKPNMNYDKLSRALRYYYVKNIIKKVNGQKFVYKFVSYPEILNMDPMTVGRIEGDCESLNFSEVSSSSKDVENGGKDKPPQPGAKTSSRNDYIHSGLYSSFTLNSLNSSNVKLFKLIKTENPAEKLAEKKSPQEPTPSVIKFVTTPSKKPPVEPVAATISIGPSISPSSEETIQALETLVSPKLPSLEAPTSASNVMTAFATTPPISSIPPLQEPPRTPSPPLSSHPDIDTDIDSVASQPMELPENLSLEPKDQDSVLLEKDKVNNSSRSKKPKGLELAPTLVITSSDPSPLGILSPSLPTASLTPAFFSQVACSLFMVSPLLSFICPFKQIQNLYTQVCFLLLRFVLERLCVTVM
In short, it runs like this: as §1

The next test addresses T7, ELF3 (Homo sapiens, UniProt P78545 1-371).
T7 sequence: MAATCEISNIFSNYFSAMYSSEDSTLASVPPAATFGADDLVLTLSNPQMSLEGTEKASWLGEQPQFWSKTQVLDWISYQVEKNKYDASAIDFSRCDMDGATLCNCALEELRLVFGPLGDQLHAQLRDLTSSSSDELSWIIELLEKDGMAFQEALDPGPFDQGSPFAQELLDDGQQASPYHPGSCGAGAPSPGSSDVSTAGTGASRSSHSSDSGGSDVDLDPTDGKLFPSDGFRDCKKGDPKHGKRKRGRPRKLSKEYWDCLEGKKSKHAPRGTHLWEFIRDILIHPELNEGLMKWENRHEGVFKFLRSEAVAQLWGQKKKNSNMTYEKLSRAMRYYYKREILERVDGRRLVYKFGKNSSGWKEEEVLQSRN
In short, it runs like this:
as §1

The target in the next test is ETV1 (Homo sapiens, UniProt P50549 1-477). The method, boiled down:
as §1

The target in a further test is T8, ERF (Homo sapiens, UniProt P50548 1-548).
T8 sequence: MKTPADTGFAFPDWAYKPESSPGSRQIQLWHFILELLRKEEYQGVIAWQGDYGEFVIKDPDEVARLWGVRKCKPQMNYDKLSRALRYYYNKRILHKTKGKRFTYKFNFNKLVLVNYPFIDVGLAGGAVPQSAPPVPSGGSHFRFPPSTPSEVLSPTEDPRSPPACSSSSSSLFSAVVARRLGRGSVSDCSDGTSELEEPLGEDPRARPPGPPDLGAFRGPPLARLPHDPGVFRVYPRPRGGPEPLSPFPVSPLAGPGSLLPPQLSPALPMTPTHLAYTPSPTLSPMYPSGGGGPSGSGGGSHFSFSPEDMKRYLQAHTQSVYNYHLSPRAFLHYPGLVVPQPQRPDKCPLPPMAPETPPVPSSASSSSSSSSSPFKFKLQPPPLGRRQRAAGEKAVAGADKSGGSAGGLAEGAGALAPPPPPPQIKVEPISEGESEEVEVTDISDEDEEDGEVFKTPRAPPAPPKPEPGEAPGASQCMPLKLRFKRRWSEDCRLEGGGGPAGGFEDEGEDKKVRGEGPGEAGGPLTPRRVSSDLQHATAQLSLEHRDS
In short, it runs like this: as §1

In a further test the target is T9, ETV3L (Homo sapiens, UniProt Q6ZN32 1-361).
T9 sequence: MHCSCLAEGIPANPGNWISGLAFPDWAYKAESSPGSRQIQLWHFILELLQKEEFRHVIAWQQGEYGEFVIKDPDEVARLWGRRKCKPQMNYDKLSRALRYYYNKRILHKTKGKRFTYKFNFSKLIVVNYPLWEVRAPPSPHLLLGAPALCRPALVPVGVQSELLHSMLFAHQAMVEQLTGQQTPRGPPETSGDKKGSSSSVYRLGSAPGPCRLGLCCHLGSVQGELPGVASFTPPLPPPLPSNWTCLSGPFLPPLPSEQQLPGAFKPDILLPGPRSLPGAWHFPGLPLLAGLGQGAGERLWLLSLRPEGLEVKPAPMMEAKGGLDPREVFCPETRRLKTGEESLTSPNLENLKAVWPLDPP
The method, boiled down:
as §1

Another test addresses T10, ETS2 (Homo sapiens, UniProt P15036 1-469).
T10 sequence: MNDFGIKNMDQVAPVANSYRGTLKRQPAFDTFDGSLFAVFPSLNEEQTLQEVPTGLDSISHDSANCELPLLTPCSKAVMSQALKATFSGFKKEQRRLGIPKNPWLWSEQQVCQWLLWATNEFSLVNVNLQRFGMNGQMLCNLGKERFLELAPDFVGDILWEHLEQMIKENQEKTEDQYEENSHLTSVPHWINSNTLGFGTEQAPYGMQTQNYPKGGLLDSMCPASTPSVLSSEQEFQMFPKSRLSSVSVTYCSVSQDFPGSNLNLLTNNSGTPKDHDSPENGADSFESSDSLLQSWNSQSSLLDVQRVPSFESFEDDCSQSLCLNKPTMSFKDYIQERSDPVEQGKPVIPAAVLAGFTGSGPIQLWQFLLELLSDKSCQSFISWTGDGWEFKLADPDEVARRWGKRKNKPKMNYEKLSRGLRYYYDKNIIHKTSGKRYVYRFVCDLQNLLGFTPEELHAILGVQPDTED
In short, it runs like this: as §1

The next test concerns the target T11, SPDEF (Homo sapiens, UniProt O95238 1-335).
T11 sequence: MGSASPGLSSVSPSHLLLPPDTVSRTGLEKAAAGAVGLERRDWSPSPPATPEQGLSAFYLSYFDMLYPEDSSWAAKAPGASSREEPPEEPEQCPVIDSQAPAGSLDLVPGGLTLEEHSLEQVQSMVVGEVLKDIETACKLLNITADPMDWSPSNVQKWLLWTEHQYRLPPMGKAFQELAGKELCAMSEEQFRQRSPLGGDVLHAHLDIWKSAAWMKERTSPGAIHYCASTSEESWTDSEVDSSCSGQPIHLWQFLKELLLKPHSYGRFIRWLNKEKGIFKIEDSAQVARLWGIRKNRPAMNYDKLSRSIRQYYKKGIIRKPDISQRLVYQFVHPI
In short, it runs like this: as §1

A further test deals with T12, ETV7 (Homo sapiens, UniProt Q9Y603 1-341).
T12 sequence: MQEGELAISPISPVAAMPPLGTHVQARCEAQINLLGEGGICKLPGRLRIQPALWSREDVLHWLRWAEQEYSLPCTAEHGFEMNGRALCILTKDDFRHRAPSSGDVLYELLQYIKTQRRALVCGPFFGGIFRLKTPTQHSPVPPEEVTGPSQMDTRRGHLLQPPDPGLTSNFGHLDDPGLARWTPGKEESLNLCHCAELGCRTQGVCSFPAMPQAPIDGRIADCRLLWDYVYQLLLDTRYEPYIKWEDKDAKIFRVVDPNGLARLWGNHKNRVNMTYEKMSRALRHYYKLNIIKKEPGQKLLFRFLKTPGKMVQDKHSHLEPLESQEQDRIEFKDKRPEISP
The method, boiled down:
as §1

Another test deals with T13, ETV3 (Homo sapiens, UniProt P41162-2 1-143).
T13 sequence: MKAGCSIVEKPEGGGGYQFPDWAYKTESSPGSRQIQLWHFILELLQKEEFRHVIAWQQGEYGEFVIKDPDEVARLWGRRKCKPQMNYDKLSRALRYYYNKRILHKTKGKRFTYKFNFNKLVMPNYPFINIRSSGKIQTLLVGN
The method, boiled down: as §1

A further test addresses ETV6 (Homo sapiens, UniProt P41212 1-452). The method, boiled down:
as §1

Sequence of ELF1 (P32519 whole entry): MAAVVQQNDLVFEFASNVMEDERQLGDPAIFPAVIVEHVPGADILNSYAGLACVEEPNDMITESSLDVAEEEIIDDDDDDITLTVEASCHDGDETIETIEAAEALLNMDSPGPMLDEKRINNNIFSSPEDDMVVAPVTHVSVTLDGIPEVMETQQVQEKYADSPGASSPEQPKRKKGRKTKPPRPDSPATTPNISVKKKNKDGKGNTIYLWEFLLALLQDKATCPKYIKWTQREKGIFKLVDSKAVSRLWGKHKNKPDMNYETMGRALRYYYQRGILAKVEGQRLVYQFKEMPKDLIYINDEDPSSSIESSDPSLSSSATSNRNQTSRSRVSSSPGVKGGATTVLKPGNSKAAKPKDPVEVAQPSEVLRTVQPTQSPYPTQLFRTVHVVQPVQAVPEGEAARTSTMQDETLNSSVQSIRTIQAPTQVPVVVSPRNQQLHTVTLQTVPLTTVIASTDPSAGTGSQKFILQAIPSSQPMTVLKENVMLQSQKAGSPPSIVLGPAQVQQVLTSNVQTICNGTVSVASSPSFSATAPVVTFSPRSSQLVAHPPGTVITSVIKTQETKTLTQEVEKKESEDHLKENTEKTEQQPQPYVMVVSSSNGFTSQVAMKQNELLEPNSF
Sequence of ETV6 (P41212 whole entry): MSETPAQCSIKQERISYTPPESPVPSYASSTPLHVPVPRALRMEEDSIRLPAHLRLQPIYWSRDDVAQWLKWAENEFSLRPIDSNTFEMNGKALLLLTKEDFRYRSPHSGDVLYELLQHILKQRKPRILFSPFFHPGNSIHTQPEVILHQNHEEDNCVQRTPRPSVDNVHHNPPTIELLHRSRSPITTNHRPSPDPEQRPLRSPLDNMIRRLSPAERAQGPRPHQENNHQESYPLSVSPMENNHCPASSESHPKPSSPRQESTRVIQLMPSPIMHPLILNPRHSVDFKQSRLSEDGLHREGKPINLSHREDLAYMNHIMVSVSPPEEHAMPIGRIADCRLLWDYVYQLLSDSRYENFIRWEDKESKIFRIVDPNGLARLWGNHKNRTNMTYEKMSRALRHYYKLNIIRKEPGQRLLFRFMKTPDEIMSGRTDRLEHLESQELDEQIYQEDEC
Sequence of ETV1 (P50549 whole entry): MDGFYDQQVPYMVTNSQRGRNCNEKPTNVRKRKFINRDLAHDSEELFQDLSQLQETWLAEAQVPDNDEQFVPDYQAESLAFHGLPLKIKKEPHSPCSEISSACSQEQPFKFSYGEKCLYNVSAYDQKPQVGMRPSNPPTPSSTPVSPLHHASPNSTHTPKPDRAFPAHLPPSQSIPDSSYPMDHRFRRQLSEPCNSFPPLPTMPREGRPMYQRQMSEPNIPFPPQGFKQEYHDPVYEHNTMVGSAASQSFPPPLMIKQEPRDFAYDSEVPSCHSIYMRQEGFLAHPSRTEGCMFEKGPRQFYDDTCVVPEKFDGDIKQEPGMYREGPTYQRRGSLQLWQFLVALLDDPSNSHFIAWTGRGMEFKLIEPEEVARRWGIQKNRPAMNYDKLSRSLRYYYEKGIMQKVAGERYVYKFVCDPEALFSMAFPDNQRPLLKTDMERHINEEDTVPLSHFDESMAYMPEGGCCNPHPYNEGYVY

In the case of GTGCAT, the binding signal is 1.05 fold enrichment (6-mer frequency, TF over GST control) in the test with ELK1; 1.1 fold enrichment (6-mer frequency, TF over GST control) with GABPA; 1.06 fold enrichment (6-mer frequency, TF over GST control) with ERG; 1.01 fold enrichment (6-mer frequency, TF over GST control) with ELF1; 1.07 fold enrichment (6-mer frequency, TF over GST control) with EHF; 1.15 fold enrichment (6-mer frequency, TF over GST control) with SPI1. In addition, the binding signal was 1.13 fold enrichment (6-mer frequency, TF over GST control) with ETV5; 1.28 fold enrichment (6-mer frequency, TF over GST control) with SPIC; 1.08 fold enrichment (6-mer frequency, TF over GST control) with ELF4; 1.08 fold enrichment (6-mer frequency, TF over GST control) in the test with ELK4; 1.03 fold enrichment (6-mer frequency, TF over GST control) with ELF3; 1.05 fold enrichment (6-mer frequency, TF over GST control) with ETV1. Besides, the binding signal was 1.18 fold enrichment (6-mer frequency, TF over GST control) with ERF; 1.04 fold enrichment (6-mer frequency, TF over GST control) with ETV3L; 1.1 fold enrichment (6-mer frequency, TF over GST control) in the test with ETS2; 1.17 fold enrichment (6-mer frequency, TF over GST control) with SPDEF; 1.12 fold enrichment (6-mer frequency, TF over GST control) in the test with ETV7; 1 fold enrichment (6-mer frequency, TF over GST control) in the test with ETV3. In addition, the binding signal in the test with ETV6 was 1.14 fold enrichment (6-mer frequency, TF over GST control).
